DT40 TDP1 CPT: growth inhibition of DT40 Tdp1-/-;hTDP1 cells with camptothecin (screen for TDP1 inhibitors); chicken DT40 Tdp1-/-;hTDP1 cells + 20 nM CPT, ATP luminescence, 48 h; Potency, µM (highest dose often 46.2 µM), inactives show at the highest dose activity change, negative = growth inhibition, most hits filed as inhibitors; 12% of 420,000 active; AID 686979; further: potency means the concentration at half of the fitted maximal effect; nearly all actives have a fitted effect of over 55% in size
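Cell growth measured by CellTiter-Glo luminescence after a minimum 48 h, 37 C compound exposure with 20 nM CPT in Tdp1-knockout DT40 cells stably expressing hTDP1, seeded 400/well; qHTS titration format.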
DT40 TDP1 no CPT: qHTS for Inhibitors of human tyrosyl-DNA phosphodiesterase 1 (TDP1): qHTS in cells in absence of CPT | 15% of 420,000 active | AID 686978, 2013 | DT40 Tdp1-/- hTDP1 cells, no CPT, ATP luminescence, 48 h | Potency, µM (highest dose often 46.2 µM), for the others: top-dose activity change, negative = growth inhibition, most hits filed as inhibitors; further: potency means the concentration at half of the fitted maximal effect; nearly all actives have a fitted effect of over 55% in size
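Growth kinetics read by CellTiter-Glo luminescence after ≥48 hr at 37 °C. Cells: DT40 Tdp1-/- stably carrying human TDP1, 400 per well, compound exposure in the absence of CPT (DMSO vehicle).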
IL-1B inflam inh: inflammasome signaling inhibition, IL-1 beta readout. THP-1 LPS/ATP IL-1B secretion, AlphaLISA, 16 h; hits give low values. 4.7% of 360,000 active. activity change, % at 57.5 µM; in the data active means activity change below about -50%; inconclusive means mostly about -30% to -49%
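THP-1 cells pretreated 1 hr with compounds (up to 57.5 uM final), then stimulated with LPS (250 ng/mL final) plus ATP (1.25 mM final); secreted IL-1B measured by AlphaLISA after 16 hr, decreased signal indicating inhibition.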
HT1080-NT tox: kills 2HG-producing HT-1080-NT fibrosarcoma cells; Potency, µM (highest dose often 46.1 µM), for the others: at the top dose activity, negative = less viability, hits mostly cytotoxic; 1.6% of 360,000 active; AID 686970; HT-1080-NT fibrosarcoma viability, CellTiter-Glo ATP luminescence, 48 h;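 further: NT is the 2HG producing partner of a matched IDH1 knockdown line; potency means the concentration at half of the fitted maximal effect; 0% = DMSO-treated cells and -100% = media-only wells without cells; nearly all actives have a fitted effect of over 55% in size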
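A 48-hour cytotoxicity screen used HT-1080-NT cells plated 2 hours before compound delivery. ATP-based CellTiter-Glo luminescence measured viability, normalized to DMSO and no-cell controls.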
HT1080 IDH1KD tx: toxicity to HT-1080 IDH1 knockdown cells (counter line) | 2% of 360,000 active | AID 686971 | HT-1080 IDH1 knockdown viability, ATP luminescence, 48 h | Potency, µM (top dose mostly 46.1 µM), for inactives: top-dose activity, negative = toxicity, hits mostly cytotoxic;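 further: potency means the concentration at half of the fitted maximal effect; 0% = DMSO wells and -100% = cell-free medium wells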
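Assay cells: HT-1080 with IDH1 knockdown, 750 per well, RPMI/5% FBS. Exposure: 48 h at 37 °C following 2 h pre-incubation. Read: CellTiter-Glo luminescence; fitted concentration-response, curve class assigned.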
ALOX12 inh: blocks human arachidonate 12S-lipoxygenase; purified 12hLO, xylenol orange hydroperoxide absorbance; Potency, µM (doses to about 108 µM), for inactives: at the highest dose activity change, negative = inhibition, hits mostly inhibitors; 1.1% of 580,000 active; further: potency means the concentration at half of the fitted maximal effect
Target sequence (P18054 whole entry, looked up): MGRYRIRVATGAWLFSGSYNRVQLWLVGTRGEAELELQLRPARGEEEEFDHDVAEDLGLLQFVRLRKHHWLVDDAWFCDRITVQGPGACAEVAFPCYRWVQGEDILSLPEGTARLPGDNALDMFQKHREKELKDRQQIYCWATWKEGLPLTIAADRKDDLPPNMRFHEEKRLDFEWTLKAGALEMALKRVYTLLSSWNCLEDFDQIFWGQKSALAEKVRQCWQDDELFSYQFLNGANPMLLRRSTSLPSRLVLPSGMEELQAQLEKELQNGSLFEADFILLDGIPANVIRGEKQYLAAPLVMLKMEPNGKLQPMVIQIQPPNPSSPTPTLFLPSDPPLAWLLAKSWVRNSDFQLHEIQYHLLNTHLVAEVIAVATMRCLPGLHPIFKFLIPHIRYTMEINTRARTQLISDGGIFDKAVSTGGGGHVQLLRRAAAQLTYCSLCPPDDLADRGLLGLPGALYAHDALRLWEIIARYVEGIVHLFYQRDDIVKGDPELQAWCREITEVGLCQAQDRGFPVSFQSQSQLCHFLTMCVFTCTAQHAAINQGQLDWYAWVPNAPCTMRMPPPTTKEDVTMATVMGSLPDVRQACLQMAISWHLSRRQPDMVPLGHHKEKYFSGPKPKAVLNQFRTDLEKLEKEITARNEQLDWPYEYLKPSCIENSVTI
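Hydroperoxide product was detected by ferrous iron/xylenol orange as the 573 to 405 nm absorbance ratio. Arachidonic acid at 40 uM (final) was turned over for 30 min at room temperature by 150 nM human 12hLO, pH 7.0 Hepes buffer, after 15 min compound preincubation.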
* hit, by the source's call; [ ] = another dose, or the depositor's remark. Shown is part of a subset that was picked to be rich in hits. Unless noted, the call rests on the fitted dose curve; in most records, active means well fitted curve in the direction sought with a large enough effect; inconclusive means small, poorly fitted or top-dose-only effect, or another doubt; inactive means no such curve, though single readings can be large; an effect the other way counts as inactive or inconclusive. Unless noted, on the % scale 0 is the no-effect control and ±100 the full control effect.

Screening COc1ccc(C)cc1NC(=O)Nc1ccc(C(=O)N2CCCC2)cc1 returned DT40 TDP1 CPT 26µM*, DT40 TDP1 no CPT inconclusive, IL-1B inflam inh inconclusive, HT1080-NT tox inconclusive, HT1080 IDH1KD tx inconclusive and ALOX12 inh inactive.
Screening O=C(Nc1ccc(F)cc1)c1ccccc1F returned DT40 TDP1 CPT -9%, DT40 TDP1 no CPT -16%, IL-1B inflam inh 6, HT1080-NT tox 3%, HT1080 IDH1KD tx 9% and ALOX12 inh 11%.
CCS(=O)(=O)Nc1ccc(C2(C(=O)NCc3cccs3)CCCCC2)cc1 was read as ALOX12 inh 44%.
`CC(=O)N1CC2(CCN(c3nc(C)cc(C(=O)O)n3)CC2)CC1C(=O)O` (stereo not drawn) gave ALOX12 inh 40%.
`CCc1ccc(NC(=O)CSc2nc3n[nH]c(C)c3c(=N)n2-c2ccccc2C)cc1` gave DT40 TDP1 CPT inconclusive, DT40 TDP1 no CPT inconclusive and ALOX12 inh -10%.
For O=C(c1ccccc1)N1CCN(C(=O)c2ccccc2)c2ccccc21 the results were DT40 TDP1 CPT 8.2µM*, DT40 TDP1 no CPT inconclusive, IL-1B inflam inh -11, HT1080-NT tox -19%, HT1080 IDH1KD tx inconclusive and ALOX12 inh 2%.
`CC(CNC(=O)c1ccc(C#N)cc1)N1CCCC1` (stereo not drawn) gave ALOX12 inh -25%.
COc1cc2c(cc1OC)CN(Cc1ccc(OC)c(C)c1OC)CC2 was read as DT40 TDP1 CPT 29µM*, DT40 TDP1 no CPT 21µM*, IL-1B inflam inh -12, HT1080-NT tox -24%, HT1080 IDH1KD tx -25% and ALOX12 inh inconclusive.
For COc1ccc(CC(N)c2csc(NC(=O)Nc3ccccc3C(C)C)n2)cc1 (stereo not drawn) the results were DT40 TDP1 CPT 8.2µM*, DT40 TDP1 no CPT 16µM*, IL-1B inflam inh inconclusive, HT1080-NT tox inconclusive, HT1080 IDH1KD tx inconclusive and ALOX12 inh -29%.
`O=C(Cc1ccccc1)NN=Cc1ccccc1` gave DT40 TDP1 CPT -13%, DT40 TDP1 no CPT -21%, IL-1B inflam inh -10, HT1080-NT tox 19%, HT1080 IDH1KD tx 12% and ALOX12 inh -3%.
CCOC(=O)c1ccc(NC(=O)Nc2ccc3snnc3c2)cc1 was read as DT40 TDP1 CPT inconclusive, DT40 TDP1 no CPT 2.9µM* and ALOX12 inh -15%.
`CC(C)Nc1ccc(-c2nc(-c3ccco3)no2)cc1[N+](=O)[O-]` gave DT40 TDP1 CPT inconclusive, DT40 TDP1 no CPT 16µM* and ALOX12 inh -9%.
COCCCNC(=O)C1c2ccccc2C(=O)N(C2CCCCC2)C12CCCCC2 (stereo not drawn) was read as ALOX12 inh 52%.
COc1ccc(-n2nnnc2SCC(=O)Nc2ccc3c(c2)OCCO3)cc1OC was read as DT40 TDP1 CPT inconclusive, DT40 TDP1 no CPT 9.2µM*, IL-1B inflam inh 0, HT1080-NT tox -27%, HT1080 IDH1KD tx -4% and ALOX12 inh -13%[57.4 µM].
`CCOc1ccc(-n2c(=S)sc3c(=O)[nH]c(SCC(=O)N4CCC(C)CC4)nc32)cc1` gave DT40 TDP1 CPT -26%, DT40 TDP1 no CPT inconclusive, IL-1B inflam inh 20, HT1080-NT tox 0%, HT1080 IDH1KD tx 10% and ALOX12 inh 45µM*.
`COc1ccc(Nc2cc3c(cn2)cc(-c2cccc(C(F)(F)F)c2)n3C)cc1` gave ALOX12 inh 45µM*.
`CCc1nnc(SCC(=O)Nc2cc(Cl)ccc2C)n1-n1cccc1` gave ALOX12 inh 30%.
Screening O=C(C[C@@H]1C/C=C\C[C@H](NC(=O)OCC2c3ccccc3-c3ccccc32)C(=O)OC[C@@H]2CCCN2C1=O)NCCO returned DT40 TDP1 CPT 4.6µM*, DT40 TDP1 no CPT 10µM*, IL-1B inflam inh 18, HT1080-NT tox -7%, HT1080 IDH1KD tx 6% and ALOX12 inh inconclusive.
`COc1cccc2oc3cc(C#Cc4ccccn4)ccc3c(=O)c12` gave DT40 TDP1 CPT inconclusive, DT40 TDP1 no CPT inconclusive, IL-1B inflam inh -55*, HT1080-NT tox 20%, HT1080 IDH1KD tx 20% and ALOX12 inh inconclusive.
`COc1ccc(-c2csc(N(Cc3ccccc3)C(=O)COc3ccc(Cl)cc3)n2)cc1` gave DT40 TDP1 CPT 21µM*, DT40 TDP1 no CPT 18µM*, IL-1B inflam inh 11, HT1080-NT tox -2%, HT1080 IDH1KD tx -6% and ALOX12 inh 1%.
`Cc1ccc(S(=O)(=O)N2CCc3cc(C(=O)N(C)Cc4ccccc4)ccc32)cc1` gave DT40 TDP1 CPT 15µM*, DT40 TDP1 no CPT 13µM* and ALOX12 inh -21%.
Screening Cn1c(=O)n(Cc2ccc(Br)cc2)c2ccccc21 returned DT40 TDP1 CPT inconclusive, DT40 TDP1 no CPT inconclusive, IL-1B inflam inh -108*, HT1080-NT tox inconclusive, HT1080 IDH1KD tx -5% and ALOX12 inh -28%.
O=C(O)Cn1ccc2cc(OCCc3cccc(-c4ccc(F)cc4)c3)cnc21 was read as ALOX12 inh 50µM*.
CN1/C(=C\C=N\O)C(C)(C)c2ccccc21 was read as DT40 TDP1 CPT -29%, DT40 TDP1 no CPT -25%, IL-1B inflam inh 22, HT1080-NT tox 7%, HT1080 IDH1KD tx 20% and ALOX12 inh -16%.
Screening O=C1c2cc(Cl)ccc2OC2(CCNCC2)C12CC(c1ccc(Cl)cc1)=NO2 (stereo not drawn) returned DT40 TDP1 CPT 18µM*, DT40 TDP1 no CPT 18µM*, IL-1B inflam inh inconclusive, HT1080-NT tox -8% and HT1080 IDH1KD tx -10%.
Screening CCn1nc(C(=O)Nc2cccc(C(=O)Nc3ccncc3)c2)c2ccccc2c1=O returned ALOX12 inh 1%.
Screening O=S1(=O)c2ccccc2C(O)C(Cc2ccncc2)N1CCO (stereo not drawn) returned ALOX12 inh 10%.
For C[C@]1(O)CCN(C(=O)c2cccc(Oc3ccccc3)c2)C[C@@H]1O the results were ALOX12 inh 71%.
